# These entries were drawn from the full list.
# TNAP inh pNP = inhibitors of human tissue-nonspecific alkaline phosphatase | P05186 | inhibition, % at 20 µM | 21,000 tested, under 10 active | purified TNAP, pNPP hydrolysis, absorbance 405 nm | AID 615;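 note: 0% = DMSO only wells and 100% = 1 mM levamisole wells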
# Target sequence (P05186 whole entry, looked up): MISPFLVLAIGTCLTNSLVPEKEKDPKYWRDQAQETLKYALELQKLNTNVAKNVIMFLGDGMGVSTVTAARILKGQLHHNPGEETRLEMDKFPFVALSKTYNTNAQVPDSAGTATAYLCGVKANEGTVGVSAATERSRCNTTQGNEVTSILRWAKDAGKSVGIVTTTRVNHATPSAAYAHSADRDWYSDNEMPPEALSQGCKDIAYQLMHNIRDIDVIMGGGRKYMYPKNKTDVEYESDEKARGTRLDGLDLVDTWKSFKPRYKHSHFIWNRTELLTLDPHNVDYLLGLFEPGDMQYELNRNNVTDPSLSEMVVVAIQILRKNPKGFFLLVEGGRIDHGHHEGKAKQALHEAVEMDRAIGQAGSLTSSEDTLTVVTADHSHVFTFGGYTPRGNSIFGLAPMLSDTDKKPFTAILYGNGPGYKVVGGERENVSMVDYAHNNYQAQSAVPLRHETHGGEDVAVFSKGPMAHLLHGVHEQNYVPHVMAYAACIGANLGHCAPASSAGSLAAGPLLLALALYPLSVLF
# TNAP Pi inh = inhibitors of human tissue-nonspecific alkaline phosphatase. P05186. purified TNAP, pNPP, malachite green phosphate absorbance. 21,000 tested, under 10 active. inhibition, % at 20 µM
# * marks the source's active call; other numbers are inactive results.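 Rule for the calls: active = inhibition above 50% at the 20 µM single-dose screen; inactive = the rest.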
SMILES,TNAP inh pNP,TNAP Pi inh
N#CC1=C(SCc2ccccc2Cl)NC(=O)C(C(N)=O)C1 (stereo not drawn),4.2,-14.9
Cc1ccc2c(n1)sc1c(N)ncnc12,5.7,11.8
CCCn1c(C)nc2c(c1=O)c1nc3ccccc3nc1n2-c1ccc2c(c1)OCCO2,-5.1,2.1
O=c1c(-c2ccccc2)[n+]([O-])c2ccccc2n1O,-2.1,-7.3
Cn1nnnc1SCCNC/C=C/c1ccccc1,-2.3,5.7
O=C(CN1CCC(NC(=O)Nc2ccccc2-c2ccccc2)CC1)NCc1ccco1,1.3,4.7
COc1ccccc1-c1nnc(SCC(=O)NCc2c(C)c(Cl)cc(C(C)C)c2O)o1,4.7,20.7
CCOC(=O)NC(Nc1ccc(S(N)(=O)=O)cc1)(C(=O)OCC)C(F)(F)F (stereo not drawn),7.3,8.4
CCOc1ccc2nc(NC(NC(=O)CC)(C(=O)OC)C(F)(F)F)sc2c1 (stereo not drawn),3.6,11.3
Cc1nn(CCc2nc(-c3ccco3)cs2)c2[nH]c(=O)cc(C(F)(F)F)c12,5.4,-7.6
C=CCn1cnc2c(c1=O)c1nc3ccccc3nc1n2-c1ccc(Cl)cc1,4.1,-2.5
CCCCCn1c(N2CCOCC2)nc2c1c(=O)n(CC(N)=O)c(=O)n2C,-4.7,1.3
COc1ccc(Cl)cc1C(=O)CSc1nc(N)cc(N)n1,-0.5,14.2
O=C(O)c1ccc(COc2c(F)c(F)c(F)c(F)c2F)o1,5.5,11.9
Cc1c(O)c(CN2CCCC(C)C2)cc2c3c(c(=O)oc12)CCC3 (stereo not drawn),0.9,4.3
Cc1ccccc1NC(=O)c1c(O)c2cccc3c2n(c1=O)CCC3,4.5,11.6
CN1CCN(c2c3c(c(C#N)c4nc5ccccc5n24)CCCC3)CC1,4.7,11.3
O=C(Cn1nc(C(F)(F)F)c2c1CCCC2)NCc1ccco1,5.6,6.8
Cc1c(-c2ccccc2)sc(N)c1C(=O)N1CCOCC1,-6.5,2.9
C=CCOc1c(CNc2nccs2)cccc1OCC,2.0,8.5
COc1ccc(S(=O)(=O)N2CCN(c3nc4ccccc4nc3-n3nc(C)cc3C)CC2)cc1,7.2,20.5
Cn1c(Cc2cccs2)nnc1SC/C=C/c1ccccc1,2.4,13.3
O=C1CC(NCc2ccncc2)C(=O)N1c1ccc(Cl)cc1 (stereo not drawn),0.0,0.0
CNc1nc(C)c(C(=O)OCc2ccccc2)s1,-1.5,6.0
CC(=O)c1ccc(NS(=O)(=O)c2cccc(C)c2)cc1,3.4,2.4
SMILES,TNAP inh pNP,TNAP Pi inh
Cc1noc(C)c1C(=O)NCCCN1CCCC1=O,0.1,-25.4
COc1ccc(-c2csc(N3CCC(C(N)=O)(N4CCCCC4)CC3)n2)cc1,6.8,12.9
CC(C)Cn1c(-c2ccc(Cl)cc2)cnc1SCC(=O)N1CCOCC1,5.3,9.6
O=C(c1ccc(=O)oc1)N1CCCc2ccccc21,5.1,2.4
CCOC(=O)N1CCC2(CC1)C(C#N)=C(N)Oc1c2c(C)nn1-c1cccc(Cl)c1,-34.9,-43.9
COc1ccc(N/C(C)=C2/C(=O)C(=O)N(CCO)C2c2ccc(Br)cc2)cc1 (stereo not drawn),0.5,9.5
Cn1c(=O)c(C(=O)CSc2nncs2)c(N)n(Cc2ccccc2)c1=O,0.0,0.0
CN(C)CCNC(=O)C12CC3(C)CC(C)(CC(C)(C3)C1)C2,-7.6,-10.4
COc1ccc(OCC(=O)N2CCN(C(=O)c3cccc4ccccc34)CC2)cc1,11.4,17.9
O=C(CSc1nnnn1C1CCCCC1)NCCc1ccccc1,2.9,-1.8
Cc1ccc(S(=O)(=O)NC2CCCC(C(=O)O)C2)cc1 (stereo not drawn),3.8,7.3
CC1CN(C2CCN(C(=O)c3ccccc3Cl)CC2)CC(C)O1 (stereo not drawn),12.9,16.9
Cc1ccc(S(=O)(=O)/N=C(\CN2CCCCC2)N2CCOCC2)cc1,4.0,7.9
Cn1c(=O)c2c(nc(SCC(=O)N3CCc4ccccc43)n2Cc2ccccc2)n(C)c1=O,3.8,-3.5
CN(C)CCNC(=O)Cn1nc(C(F)F)cc1C1CC1,-0.1,3.5
COc1ccc(Cl)c(Cn2c(NCCCO)nc3c2c(=O)n(C)c(=O)n3C)c1,7.7,9.1
COc1ccc(OC)c(C2C(C(C)=O)=C(O)C(=O)N2Cc2cccnc2)c1 (stereo not drawn),6.4,9.4
Cn1c(O)c(C=Nc2ccc(Cc3ccncc3)cc2)c(=O)n(C)c1=O,0.0,0.0
Cc1cccc2c1NC(C)CC2C (stereo not drawn),0.0,0.0
CCCOc1ccc(/C(O)=C2/C(=O)C(=O)N(CCN(C)C)C2c2ccncc2)cc1 (stereo not drawn),-1.6,3.5
CC1(C)CC(=O)C(C=NCCN2CCN(C(=O)C34CC5CC(CC(C5)C3)C4)CC2)=C(O)C1,1.0,6.7
CCN(CC(=O)Nc1ccc2c(c1)OCCO2)c1nc(-c2cccnc2)nc2ccccc12,2.8,10.9
CCCOc1cccc(C2C(C(=O)c3ccc(C)o3)=C(O)C(=O)N2CCCN(C)C)c1 (stereo not drawn),3.1,-4.8
CCOC(=O)C1=C(C)NC(=O)C(C(N)=O)C1c1ccccc1 (stereo not drawn),4.7,8.6
COc1ccccc1Cn1c2nc3ccccc3nc2c2c(=O)n(CC(C)C)cnc21,0.9,9.1
SMILES,TNAP inh pNP,TNAP Pi inh
Cc1cc(NC(=O)CCCC(=O)NCc2cccs2)no1,4.4,16.4
O=C(NCc1ccccc1F)C1CCCN1C(=O)NCc1ccccc1 (stereo not drawn),1.8,15.9
Cc1nc(Nc2ncc3c(n2)CCCC3=O)nc2ccccc12,0.0,0.0
COc1ccc(CC(C(=O)Nc2cccc(F)c2)c2nn[nH]n2)c(OC)c1 (stereo not drawn),3.0,6.7
CC(C)OCCCn1c(=N)c(C(N)=S)cc2c(=O)n3ccccc3nc21,31.3,34.9
CCOC(=O)c1c(NC(C)=O)sc2c1CCCNC2=O,-8.0,-4.0
COCCn1c(C)cc(C(=O)CSc2nc(C)nc3sc4c(c23)CCC4)c1C,-2.4,0.7
COc1ccc(OCc2nnc(SC(C)C(=O)Nc3nccs3)n2-c2ccccc2)cc1 (stereo not drawn),0.0,0.0
CCOC(=O)C1=C(C)NC(=O)NC1/C(C)=C/c1ccccc1 (stereo not drawn),3.4,6.4
COc1ccc(CSc2nnc3n(C)c(=O)c4c5c(sc4n23)CCCC5)cc1,-0.4,3.4
CCOC(=O)c1c(C(F)(F)C(F)(F)C(F)(F)C(F)(F)F)n[nH]c1C,-7.3,-13.9
Cc1cc(C(F)(F)F)nn1CCCNC(=O)c1cnccn1,0.0,0.0
Cc1n[nH]c(C)c1Cc1ccc(C(=O)O)cc1,2.3,8.7
Cc1noc2nc(-c3cccs3)cc(-c3nnc4n3CCCCC4)c12,4.4,-10.3
